Screening data as filed in PubChem BioAssay.
Pf growth 96h: P. falciparum growth inhibition at 96 hour, primary screen for plastid delayed-death inhibitors; Potency, µM (doses to about 28.7 µM), inactives show top-dose activity change, negative = inhibition, hits mostly inhibitors; actives 6.9% (n = 320,000); AID 504834; P. falciparum luciferase reporter growth, 96 h; further: potency means the concentration at half of the fitted maximal effect; on the % scale 0 is the no-effect control and ±100 the full control effect
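96 h incubation, 37 C, 5% CO2, of luciferase-reporter P. falciparum-infected RBCs (2% hematocrit, 0.05% parasitemia final) with test compounds; endpoint luminescence.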
SARS PLpro yeast: SARS-CoV PLP inhibition in yeast | S. cerevisiae expressing SARS-CoV PLpro, growth rescue | Potency, µM (series often up to 32.9 µM), for the others: top-dose activity, positive = growth rescue, hits mostly activators | actives 0.19% (n = 330,000); calls by dose curve; further: potency means the concentration at half of the fitted maximal effect; 0% is about no effect; nearly all actives have a fitted effect of over 55% in size
Pf growth 48h: P. falciparum growth inhibition at 48 hours (one generation); P. falciparum luciferase growth in erythrocytes, 48 h; actives 5.9% (n = 310,000); AID 504832; Potency, µM (series often up to 28.7 µM), without a hit: top-dose activity change, negative = inhibition, usual class: inhibitors; further: potency means the concentration at half of the fitted maximal effect; on the % scale 0 is the no-effect control and ±100 the full control effect
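In quantitative HTS format, infected erythrocytes bearing luciferase-reporter parasites were treated for a single generation at 37 C. Luminescence after adding detection reagent served as the growth measure.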
HCMV inh: blocks human cytomegalovirus replication; HFF cells, HCMV-luciferase reporter, 72 h; hits give low values; activity change, negative = inhibition, % at 57.5 µM; actives 4.5% (n = 410,000); AID 1259415; in the data active means activity change below about -60%; inconclusive means no clear call, values can overlap the other calls; inactive means above about -39%; further: on the % scale 0 is the no-effect control and ±100 the full control effect
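Two compound doses tested in HFFs infected with HCMV-luciferase, MOI 1 PFU/cell, 72 h at 37C. Lysate luminescence read with OneGlo; data normalized against buffer-only and 10uM Salinomycin inhibitor controls.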
HCV inh: blocks hepatitis C virus. Huh7.5.1 HCVcc-Cre infection, luciferase reporter, 44 h. Potency, µM (doses to about 41.8 µM), without a hit: top-dose activity change, negative = inhibition, actives largely listed as inhibitors. actives 3.4% (n = 340,000). AID 651820; further: potency means the concentration at half of the fitted maximal effect; on the % scale 0 is the no-effect control and ±100 the full control effect
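Seed cells (1,000/well) for 4 h; treat with compound and infect with HCVcc-Cre, moi about 0.5. Incubate 44 h, then detect luciferase activity.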
Sm TGR block: blocks Schistosoma mansoni thioredoxin glutathione reductase. Q962Y6. actives 3% (n = 360,000). Potency, µM (titrated, usually from 114 µM), for inactives: top-dose activity change, negative = inhibition, most hits filed as inhibitors. AID 485364. purified TGR, DTNB reduction, TNB absorbance 405 nm; further: potency means the concentration at half of the fitted maximal effect; on the % scale 0 is the no-effect control and ±100 the full control effect; nearly all actives have a fitted effect of over 60% in size
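First, TGR (20 nM dispensed) and NADPH were mixed with compound. Second, a 15 min room-temperature incubation followed. Third, further NADPH and then DTNB were added to start the reaction. Finally, TNB absorbance was monitored kinetically.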
An asterisk follows results filed as active; ! = not confirmed by another sample; [ ] = dose if it differs, or a comment. The list is not random: actives were taken first. Their share in the collection is about 15%. Unless noted, the call rests on the fitted dose curve; in most records, active means well fitted curve in the direction sought with a large enough effect; inconclusive means small, poorly fitted or top-dose-only effect, or another doubt; inactive means no such curve, though single readings can be large; an effect the other way counts as inactive or inconclusive.

What do the screens show for `COc1ccc(NC(=O)Nc2cccc(C)n2)cc1`?
Pf growth 96h: 5%; SARS PLpro yeast: -7%; Pf growth 48h: 140%; HCMV inh: -19; HCV inh: -3%; Sm TGR block: 2%

How did O=C(Cn1cnc2c(nnn2Cc2ccc(Cl)cc2)c1=O)c1ccccc1 do in these assays?
Pf growth 96h: inconclusive; SARS PLpro yeast: -1%; Pf growth 48h: 16%; HCMV inh: -71*; HCV inh: 5%; Sm TGR block: 2%

How did Cc1cc(O)c(CN(C)C)c2c1C(=O)/C(=C/c1ccco1)O2 do in these assays?
Pf growth 96h: 5.2µM*; SARS PLpro yeast: 0%; Pf growth 48h: 6.6µM*; HCMV inh: -17; HCV inh: 11%; Sm TGR block: 4µM*

What do the screens show for `Cc1oc2c(c1C(=O)N1CCC(C)CC1)C(=O)c1ccccc1C2=O`?
Pf growth 96h: 0.093µM*; SARS PLpro yeast: 5%; Pf growth 48h: 0.23µM*; HCMV inh: inconclusive; HCV inh: inconclusive; Sm TGR block: -19%

Results for CN(Cc1ccccc1)C(=O)c1cccc(NC(=O)Cc2ccc(NC(=O)C3CCN(S(=O)(=O)c4cccc([N+](=O)[O-])c4)CC3)cc2)c1 ?
HCMV inh: 1; HCV inh: 8.9µM*

What do the screens show for `COC(=O)C(Cc1csc2ccc(Cl)cc12)NC(=O)c1ccc(Cl)cc1` (stereo not drawn)?
Pf growth 96h: inconclusive; SARS PLpro yeast: -4%; Pf growth 48h: 0%; HCMV inh: 6; HCV inh: 5%; Sm TGR block: 19%

How did COc1ccccc1OCCn1cc(/C=C(\C#N)C(=O)NCc2ccco2)c2ccccc21 do in these assays?
Pf growth 96h: -19%; SARS PLpro yeast: 14%; Pf growth 48h: inconclusive; HCMV inh: 25; HCV inh: -10%; Sm TGR block: 5%

What do the screens show for `Cc1ccc(CNCC2CCCO2)s1` (stereo not drawn)?
Pf growth 96h: -3%; SARS PLpro yeast: 21%; HCMV inh: 21; HCV inh: 15%; Sm TGR block: 0%

Results for CN1CCN(S(=O)(=O)c2ccc([N+](=O)[O-])cc2)CC1 ?
Pf growth 96h: inconclusive; SARS PLpro yeast: 6%; Pf growth 48h: 6%; HCMV inh: -9; HCV inh: 10%; Sm TGR block: -2%

Results for COc1ccc(NC(=O)c2sc3nc4c(cc3c2N)CN(C(C)C)CC4)c(OC)c1 ?
HCMV inh: -35; Sm TGR block: -10%

Results for CCN(CC)CCOC(=O)c1ccc(NC(=O)COc2cc(=O)n(CC)c3ccccc23)cc1 ?
Pf growth 96h: inconclusive; SARS PLpro yeast: 1%; Pf growth 48h: -13%; HCMV inh: -101*; HCV inh: inconclusive; Sm TGR block: -1%

Results for CC(C)=CCC12Oc3cc(O)ccc3C1(O)Oc1cc(O)c([C@H]3C=C(C)CC(c4ccc(O)cc4O)[C@H]3C(=O)c3ccc(O)cc3O)c(O)c1C2=O (stereo partly drawn) ?
HCV inh: 13µM*

What do the screens show for `Cc1cc(N/N=C/c2cccc(Cl)c2)nc(NCc2ccccc2)n1`?
Pf growth 96h: inconclusive; SARS PLpro yeast: -31%; Pf growth 48h: 0.83µM*; HCMV inh: -2; HCV inh: 13µM*; Sm TGR block: -13%

How did CC(C)c1cc(CNC(=O)CC2C(=O)NCCN2CC2CCCCC2)on1 (stereo not drawn) do in these assays?
Pf growth 96h: inconclusive; SARS PLpro yeast: 0%; Pf growth 48h: -18%; HCMV inh: -5; HCV inh: 15%; Sm TGR block: 50µM*

What do the screens show for `CN1CCCN(C(=O)c2c(F)cccc2Cl)CC1`?
Pf growth 96h: -24%; SARS PLpro yeast: -2%; Pf growth 48h: 9%; HCMV inh: 41; HCV inh: 7%; Sm TGR block: -17%

Results for CCC1(c2ccc(F)cc2)NC(=O)N(CC(=O)Nc2cc(C)on2)C1=O (stereo not drawn) ?
Pf growth 96h: inconclusive; SARS PLpro yeast: -7%; Pf growth 48h: -5%; HCMV inh: -20; HCV inh: 12%; Sm TGR block: -11%

What do the screens show for `Cc1[nH]n(-c2ccccc2)c(=O)c1C(c1ccccc1[N+](=O)[O-])C(C#N)C#N` (stereo not drawn)?
Pf growth 96h: -16%; SARS PLpro yeast: -2%; Pf growth 48h: -28%; HCMV inh: 38; HCV inh: 14%; Sm TGR block: 8.9µM*

What do the screens show for `O=C(NC1CCCC1)N[C@@H]1C=C[C@@H](CC(=O)N2CCOCC2)O[C@@H]1CO`?
HCMV inh: 14

Results for CCCCC/C=C\C/C=C\C/C=C\CCCCC(=O)O ?
Pf growth 96h: 0%; Pf growth 48h: inconclusive; HCMV inh: -22; HCV inh: 27%; Sm TGR block: 28µM*

What do the screens show for `O=C(COC(=O)CCN1C(=O)/C(=C\C=C\c2ccccc2)SC1=S)Nc1ccc(Br)cc1`?
Pf growth 96h: -6%; SARS PLpro yeast: 0%; Pf growth 48h: inconclusive; HCMV inh: -74*; HCV inh: -1%

How did COc1ccc(S(=O)(=O)N(C)C)cc1NC(=O)CCNC(=O)c1ccco1 do in these assays?
Pf growth 96h: 16%; SARS PLpro yeast: -1%; Pf growth 48h: 0%; HCMV inh: 32; HCV inh: 7%; Sm TGR block: 1%

What do the screens show for `O=C(NCc1ccccn1)C1CCN(S(=O)(=O)N2CCC3(CC2)OCCO3)CC1`?
Pf growth 96h: 10µM*; SARS PLpro yeast: -4%; Pf growth 48h: -6%; HCMV inh: -1; HCV inh: 5%; Sm TGR block: 3%

Results for CNC(=O)/C(C#N)=C/c1c(N2CCN(C)CC2)nc2c(C)cccn2c1=O ?
Pf growth 96h: -1%; SARS PLpro yeast: -3%; Pf growth 48h: 16%; HCMV inh: 16; HCV inh: 13%; Sm TGR block: -3%

How did Cn1c(OCC2CCCO2)nc2cc(-c3ccccc3)sc2c1=O (stereo not drawn) do in these assays?
HCMV inh: -5

What do the screens show for `Cc1ccc(C(=O)N/C(=C\c2cccc([N+](=O)[O-])c2)C(=O)NC(Cc2ccccc2)C(=O)O)cc1` (stereo not drawn)?
Pf growth 96h: 4%; SARS PLpro yeast: -1%; Pf growth 48h: 27%; HCMV inh: 14; HCV inh: 13%; Sm TGR block: 41%

What do the screens show for `Cc1ccc2c(c1)[C@H]1[C@H](CO2)[C@H](c2ccccc2)[C@]2(C)C(=O)N(C)CC(=O)N12`?
HCMV inh: -21; HCV inh: 32%

What do the screens show for `Brc1ccc(-c2csc(N3CCc4ccccc4C3)n2)cc1`?
Pf growth 96h: 35%; SARS PLpro yeast: 0%; Pf growth 48h: 10%; HCMV inh: 67; HCV inh: inconclusive; Sm TGR block: 6%

Results for CC(=O)NC(=C(Cl)Cl)S(=O)(=O)c1ccccc1 ?
Pf growth 96h: inconclusive; SARS PLpro yeast: -11%; Pf growth 48h: inconclusive; HCMV inh: -99*; HCV inh: inconclusive; Sm TGR block: inconclusive

What do the screens show for `C=CCn1c(Sc2ncc([N+](=O)[O-])s2)n[nH]c1=O`?
Pf growth 96h: 10µM*; SARS PLpro yeast: -4%; Pf growth 48h: inconclusive; HCMV inh: -97*; HCV inh: 6.3µM*; Sm TGR block: 0.22µM*
